The text below walks through data of the antibiotic and cytotoxicity screens of Wong et al. (2023).

Hit rate of the full screen: of about 39,000 compounds, about 3,300 (8.5%) were called active. Only a selection was taken, and actives are over-represented in it overall.

The subject of the assay is HepG2. In words: cytotoxicity call (relative viability < 0.9). Particulars: 10 µM.
With `CN(Cc1ccc(/C=C/C(=O)Nc2ccc(-c3cccs3)cc2N)cc1)CC12CC3CC(CC(C3)C1)C2`, the cytotoxicity call is “inactive”. For `C[C@@H]1CN([C@H](C)CO)C(=O)c2cc(NC(=O)NC3CCCCC3)ccc2O[C@H]1CN(C)Cc1ccc(-c2ccccc2)cc1` the value was “inactive”; for `O=C(C[C@@H]1C[C@@H]2c3cc(NC(=O)C4CCOCC4)ccc3O[C@@H]2[C@@H](CO)O1)NCCN1CCCCC1`, “inactive”; for `Cn1cnc(S(=O)(=O)N2C[C@H](O)COC[C@H]3O[C@@H](CC(=O)NCc4cc(F)cc(F)c4)CC[C@@H]32)c1`, “inactive”. In the case of `COc1ccc(NC(=O)N(C)C[C@@H]2Oc3c(NC(=O)CCCCCC(=O)Nc4ccccc4N)cccc3C(=O)N([C@@H](C)CO)C[C@H]2C)cc1` it was “inactive”; in that of `O=S(=O)(c1ccc(-n2cnnn2)cc1)N1CCNCC1`, “inactive”. Take `COCC(=O)Nc1ccc2c(c1)[C@@H]1C[C@H](CC(=O)N3CCOCC3)O[C@H](CO)[C@@H]1O2`: the cytotoxicity call is “inactive”. Regarding `C=C/C=C/[C@H]1C(=C)CN([C@H](Cc2ccc(-n3cc(COc4ccccc4/C=C(C)/C=C/C(=O)NO)nn3)cc2)C(=O)OC)[C@@H]1[C@H](O)Cc1ccccc1`, the cytotoxicity call was “inactive”. For `C[C@H](CO)N1C[C@H](C)[C@@H](CN(C)CC2CCCCC2)Oc2c(NC(=O)Nc3ccc(C(F)(F)F)cc3)cccc2C1=O` the value was “inactive”.

For the compound `C[C@H](CO)N1C[C@H](C)[C@@H](CN(C)Cc2ccc(C(F)(F)F)cc2)Oc2ccc(NC(=O)Nc3ccc(C(F)(F)F)cc3)cc2CC1=O`, the cytotoxicity call was “active”.

Regarding `COc1ccc(S(=O)(=O)Nc2cccc3c2O[C@H](CN(C)Cc2ccc(Oc4ccccc4)cc2)[C@@H](C)CN([C@@H](C)CO)C3=O)cc1`, the cytotoxicity call was “inactive”. In the case of `CCOc1ccc(S(=O)(=O)[O-])c2cccnc12.[Na+]` it was “inactive”; in that of `COc1ccc(NC(=O)Nc2ccc3c(c2)CC(=O)N([C@H](C)CO)C[C@H](C)[C@H](CN(C)Cc2ccc(C(F)(F)F)cc2)O3)cc1`, “active”. In the case of `COC[C@H](NC(=O)c1cnc(C)s1)C(=O)N[C@@H](COC)C(=O)N[C@@H](Cc1ccccc1)C(=O)[C@@]1(C)CO1` it was “active”; in that of `Cc1noc(C)c1S(=O)(=O)Nc1ccc2c(c1)C(=O)N([C@H](C)CO)C[C@@H](C)[C@H](CN(C)CC1CCCCC1)OCCCC[C@@H](C)O2`, “inactive”; in that of `COc1ccccc1CNC(=O)C[C@H]1C[C@@H]2c3cc(NS(=O)(=O)c4ccc(F)cc4)ccc3O[C@@H]2[C@H](CO)O1`, “inactive”. For `O=C(CN1CCOCC1)N[C@@H]1CC[C@@H](CCn2cc(C3CCCC3)nn2)O[C@H]1CO` the value was “inactive”; for `CC(=O)O[C@H]1CCS(=O)(=O)C1`, “inactive”. `Cc1noc(C)c1S(=O)(=O)Nc1cccc2c1O[C@@H](CN(C)S(C)(=O)=O)[C@@H](C)CN([C@@H](C)CO)C2=O`: the cytotoxicity call was “active”. For `Cc1noc(C)c1S(=O)(=O)Nc1ccc2c(c1)C(=O)N([C@H](C)CO)C[C@H](C)[C@@H](CN(C)S(=O)(=O)c1ccc(Cl)cc1)O2` the value was “inactive”.

In the case of `C[C@@H]1CN([C@H](C)CO)C(=O)c2cc(NC(=O)CCCN(C)C)ccc2O[C@@H](C)CCCCO[C@H]1CN(C)S(=O)(=O)c1cn(C)cn1`, the cytotoxicity call is “inactive”. Turning to `C[C@@H]1CCCCO[C@H](CN(C)Cc2ccccc2)[C@@H](C)CN([C@@H](C)CO)C(=O)c2cc(NC(=O)Nc3ccccc3)ccc2O1`, the cytotoxicity call was “inactive”. As for `C[C@H]1CN([C@@H](C)CO)S(=O)(=O)c2ccc(C#Cc3ccncc3)cc2O[C@H]1CN(C)S(=O)(=O)c1ccccc1`, the cytotoxicity call is “active”. For `CN(C)CCCCNC(=O)[C@@H]1C[C@@H]2C(=O)N[C@@H](CCCCN)C(=O)N2[C@@H]1c1ccc(O)cc1` the value was “inactive”; for `C[C@H]1CN([C@@H](C)CO)C(=O)c2cccc(NS(=O)(=O)c3ccccc3)c2O[C@@H]1CN(C)Cc1ccc(-c2ccccc2)cc1`, “inactive”; for `C[C@H](CO)N1C[C@H](C)[C@H](CN(C)C(=O)C2CCCCC2)OCCCC[C@H](C)Oc2ccc(NC(=O)Nc3ccc(C(F)(F)F)cc3)cc2C1=O`, “inactive”. For the compound `C[C@H](CO)N1C[C@H](C)[C@@H](CN(C)Cc2ccc(C(F)(F)F)cc2)Oc2ccc(NC(=O)C3CCCCC3)cc2CC1=O`, the cytotoxicity call is “inactive”. In the case of `Nc1cnc(Cl)nc1N` it was “inactive”.

Turning to `C[C@@H]1CCCCO[C@@H](CN(C)S(=O)(=O)c2ccc(Cl)cc2)[C@H](C)CN([C@H](C)CO)C(=O)c2cc(NC(=O)c3ccccc3)ccc2O1`, the cytotoxicity call is “inactive”. `Cc1noc(C)c1NC(=O)Nc1ccc2c(c1)C(=O)N([C@@H](C)CO)C[C@@H](C)[C@@H](CN(C)Cc1ccc3c(c1)OCO3)OCCCC[C@@H](C)O2`: the cytotoxicity call was “inactive”. In the case of `CN(C)CCNC(=O)c1ccccn1` it was “inactive”; in that of `C[C@@H]1CN([C@H](C)CO)C(=O)c2cccc(NC(=O)Nc3cccc4ccccc34)c2O[C@H]1CN(C)C(=O)Nc1ccc(F)cc1`, “inactive”; in that of `C[C@H](CO)N1C[C@H](C)[C@@H](CN(C)C(=O)Cc2ccccc2)OCCCC[C@H](C)Oc2ccc(NS(=O)(=O)c3cccs3)cc2C1=O`, “inactive”. In the case of `COc1ccc(NC(=O)Nc2ccc3c(c2)[C@H]2C[C@H](CC(=O)N4CCN(C)CC4)O[C@H](CO)[C@H]2O3)cc1` it was “inactive”; in that of `COc1ccc(NC(=O)N2C[C@H](O)COC[C@@H]3O[C@H](CC(=O)NC4Cc5ccccc5C4)CC[C@H]32)cc1`, “inactive”. For `Cc1ccc(S(=O)(=O)Nc2ccc3c(c2)C(=O)N([C@H](C)CO)C[C@@H](C)[C@H](CN(C)Cc2ccc(-c4ccccc4)cc2)O3)cc1`, the cytotoxicity call was “inactive”. In the case of `C[C@@H]1CCCCO[C@@H](CN(C)CC2CCCCC2)[C@H](C)CN([C@@H](C)CO)C(=O)c2cc(NC(=O)Nc3ccc(F)cc3)ccc2O1` it was “active”; in that of `C[C@H](CO)N1C[C@H](C)[C@H](CN(C)Cc2ccc(Oc3ccccc3)cc2)Oc2ccc(NC(=O)CCC(F)(F)F)cc2C1=O`, “inactive”. In the case of `CN1CCN(C(=O)C[C@H]2CC[C@@H]3[C@H](COC[C@@H](O)CN3S(=O)(=O)c3cccc(Cl)c3)O2)CC1` it was “inactive”. In the case of `CC(C)NC(=O)Nc1ccc2c(c1)CC(=O)N([C@H](C)CO)C[C@H](C)[C@H](CN(C)Cc1ccc3c(c1)OCO3)O2` it was “inactive”; in that of `COc1ccc(S(=O)(=O)N(C)C[C@@H]2OCCCC[C@H](C)Oc3ccc(NC(=O)NC4CCCCC4)cc3C(=O)N([C@H](C)CO)C[C@@H]2C)cc1`, “inactive”; in that of `COc1ccc(S(=O)(=O)N(C)C[C@@H]2OCCCC[C@@H](C)Oc3ccc(NC(=O)Nc4ccc(C(F)(F)F)cc4)cc3C(=O)N([C@H](C)CO)C[C@H]2C)cc1`, “inactive”. In the case of `C[C@H]1CCCCO[C@@H](CN(C)Cc2ccc3c(c2)OCO3)[C@@H](C)CN([C@@H](C)CO)C(=O)c2cc(NC(=O)Nc3ccc4c(c3)OCO4)ccc2O1`, the cytotoxicity call was “inactive”. In the case of `C[C@@H]1CN([C@H](C)CO)C(=O)Cc2cc(NC(=O)Nc3ccc(C(F)(F)F)cc3)ccc2O[C@H]1CN(C)Cc1ccc(C(=O)Nc2ccccc2N)cc1` it was “inactive”. As for `CCCc1nc(C)c2c(=O)[nH]c(-c3cc(S(=O)(=O)N4CCN(CC)CC4)ccc3OCC)nn12.Cl`, the cytotoxicity call is “inactive”. For `COc1ccc(S(=O)(=O)N(C)C[C@H]2OCCCC[C@@H](C)Oc3ccc(NC(=O)Nc4ccc(C(F)(F)F)cc4)cc3C(=O)N([C@@H](C)CO)C[C@H]2C)cc1` the value was “active”; for `O=C(CCCCCNC(=O)OCc1ccc(CO[C@@H]2C[C@H](c3csc4ccccc34)C=C(C(=O)N3CCN(Cc4ccccc4)CC3)O2)cc1)NO`, “inactive”; for `COc1ccc(S(=O)(=O)N(C)C[C@@H]2Oc3ccc(NC(=O)Cn4cnnn4)cc3CC(=O)N([C@H](C)CO)C[C@H]2C)cc1`, “inactive”.

With `O=C(Nc1ccccc1C(=O)O)c1nnc[nH]1`, the cytotoxicity call is “inactive”. In the case of `CCOC(=O)c1c(CN2CCN(c3ccccc3)CC2)n(-c2ccccc2)c2cc(Br)c(OC)cc12` it was “inactive”; in that of `Cc1noc(C)c1S(=O)(=O)N(C)C[C@@H]1Oc2ccc(NC(=O)CCCN(C)C)cc2CC(=O)N([C@@H](C)CO)C[C@H]1C`, “inactive”; in that of `C[C@H]1CN([C@@H](C)CO)C(=O)Cc2cc(NC(=O)Nc3ccc4c(c3)OCO4)ccc2O[C@H]1CN(C)Cc1ccc(-c2ccccc2)cc1`, “inactive”. For `COc1ccccc1NC(=O)N(C)C[C@@H]1Oc2ncc(C#CC(C)C)cc2C(=O)N([C@H](C)CO)C[C@H]1C` the value was “inactive”.

As for `C[C@H](N)C(=O)N[C@@]1(C(=O)O)C[C@@H](Sc2nnc[nH]2)[C@H]2[C@H](C(=O)O)[C@H]21`, the cytotoxicity call is “inactive”. Regarding `C[C@@H]1CCCCO[C@H](CN(C)C(=O)CCC(F)(F)F)[C@H](C)CN([C@H](C)CO)C(=O)c2cc(NS(=O)(=O)c3ccc(Cl)cc3)ccc2O1`, the cytotoxicity call was “inactive”. In the case of `Cc1ccc(S(=O)(=O)Nc2ccc3c(c2)C(=O)N([C@@H](C)CO)C[C@H](C)[C@@H](CN(C)C(=O)Nc2ccc4c(c2)OCO4)OCCCC[C@@H](C)O3)cc1` it was “inactive”; in that of `CN1CCC(Nc2nc(Nc3ccc(Oc4ccccc4)cc3)c3c(O)ncc(Br)c3n2)CC1`, “active”; in that of `COc1cccc(CN(C)C[C@H]2OCc3ccccc3-c3c(n(C)c4ccccc34)C(=O)N([C@@H](C)CO)C[C@H]2C)c1`, “active”. Consider `COc1ccc(S(=O)(=O)Nc2ccc3c(c2)C(=O)N([C@@H](C)CO)C[C@H](C)[C@@H](CN(C)S(=O)(=O)c2ccccc2)O3)cc1`, for which the cytotoxicity call is “inactive”. In the case of `Cc1noc(C)c1S(=O)(=O)Nc1ccc2c(c1)C(=O)N([C@H](C)CO)C[C@@H](C)[C@H](CN(C)Cc1ccc(-c3ccccc3)cc1)O2`, the cytotoxicity call was “inactive”. For `CCC=CCC1=C(C)CCC1=O`, the cytotoxicity call is “inactive”. In the case of `C[C@H](CO)N1C[C@H](C)[C@H](CN(C)C(=O)C2CCOCC2)Oc2cc(-c3ccc(F)cc3)ccc2S1(=O)=O` it was “inactive”; in that of `CCNC(=S)N1CCCC[C@@H]1CO`, “inactive”.

As to `C[C@H]1CN([C@@H](C)CO)C(=O)Cc2cc(NC(=O)Cc3cn(C)c4ccccc34)ccc2O[C@@H]1CN(C)C(=O)Nc1ccc(C(F)(F)F)cc1`, the cytotoxicity call is “inactive”.

Take `C[C@@H]1CN([C@H](C)CO)C(=O)c2cc(NC(=O)Nc3ccccc3)ccc2O[C@@H](C)CCCCO[C@@H]1CN(C)Cc1ccc(C(=O)O)cc1`: the cytotoxicity call is “inactive”. Turning to `COc1ccc(S(=O)(=O)Nc2ccc3c(c2)CC(=O)N([C@@H](C)CO)C[C@@H](C)[C@H](CN(C)Cc2ccc(-c4ccccc4)cc2)O3)cc1`, the cytotoxicity call is “active”. As to `C[C@@H]1CCCCO[C@@H](CN(C)CC2CCCCC2)[C@@H](C)CN([C@H](C)CO)C(=O)c2cc(NS(=O)(=O)c3ccc(F)cc3)ccc2O1`, the cytotoxicity call is “active”.
